The structures appear in SMILES notation. Out of some 340,000 compounds screened, about 1,700 (0.5%) were called active. Shown is part of a subset that was picked to be rich in actives. Unmarked numbers belong to inactive results. No stated cut-off is given here; in the data, active means inhibition above about 40%; inactive means the rest.

Among the data in PubChem BioAssay AID504462 (Sanford-Burnham Center for Chemical Genomics, 2011) are inhibition values, retold here.

This experiment deals with Cysteine protease ATG4B (Homo sapiens) (UniProt Q9Y4P1). Briefly: ATG4B protease inhibitors, primary screen, biochemical, fluorescence, uHTS (AID 504462). The conditions noted are these: ATG4B cleavage of LC3-PLA2, NBD-HPC fluorescence, 1 h; at 8.33 µM; stronger effect = higher value.
Chain of Cysteine protease ATG4B (Homo sapiens) (Q9Y4P1 whole entry, looked up): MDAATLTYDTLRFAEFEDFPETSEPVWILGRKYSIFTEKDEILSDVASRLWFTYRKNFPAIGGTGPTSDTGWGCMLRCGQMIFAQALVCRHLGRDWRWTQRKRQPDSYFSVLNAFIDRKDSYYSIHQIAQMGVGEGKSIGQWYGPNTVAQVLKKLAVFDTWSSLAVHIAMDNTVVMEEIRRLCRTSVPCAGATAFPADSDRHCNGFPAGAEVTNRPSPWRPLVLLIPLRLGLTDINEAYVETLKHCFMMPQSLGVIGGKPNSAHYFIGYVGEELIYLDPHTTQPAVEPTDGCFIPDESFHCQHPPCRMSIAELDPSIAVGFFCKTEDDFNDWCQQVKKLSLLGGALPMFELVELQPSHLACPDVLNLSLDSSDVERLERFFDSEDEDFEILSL
For the compound `CC(Cc1ccccc1)NCCC(c1ccccc1)c1ccccc1` (stereo not given), the inhibition was -1.23%.
For the compound `CCOC(=O)C1(CCc2ccccc2)CCN(Cc2ccco2)CC1`, the inhibition is -6.2%.
To `Cc1cc(OCc2cc(C(=O)O)oc2C)c2c3c(c(=O)oc2c1)CCCC3` belongs 48.7% (active).
Regarding `CCN1CCN(C(=O)Cc2coc3cc(C)cc(C)c23)CC1`, the inhibition is -5.73%.
Turning to `COC(=O)COc1cc(C)cc2oc(=O)c3c(c12)CCCC3`, the inhibition is -8.24%.

One may read the inhibition as the relative decrease from the control value, in per cent.
